# Activity calls are given as the source filed them.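 Rule for the calls, unless noted: active = response below a set limit, under 55% cells CD8-positive and vesicle-bound, and CD8 cells' 90th-percentile brightness under 279; inactive = the rest.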
# Tests used:
# [1] = reduced mouse 2C T cell binding to pMHC/ICAM-1 vesicles – MLPCN validation set, flow cytometry, LFA-1/ICAM-1 modulator project, pilot screen (AID 2523); conditions: 2C mouse CD8+ T cells, at 7 µM, stronger effect = lower value; double positive events: measured here: CD8+/vesicle+ event percentage;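 for vesicle binding response: mean PE anti-B7-1 fluorescence of CD8+ cells relative to row control; 100% = QL9-loaded vesicles with DMSO vehicle in the same plate row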
# [2] = target: Integrin beta-1 (Homo sapiens) + Integrin alpha-4 (Homo sapiens) (UniProt P13612+P05556); test: alpha4beta1 integrin LIBS antibody binding reduction – U937 cells, HUTS-21 mAb, flow cytometry, validation set, VLA-4 allosteric modulator project, pilot screen (AID 2674;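 active = inhibition above 50%, about 3 SD of the validation set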;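 note: antibody binding induced by the VLA-4 ligand LDV present at three times its Kd; 0% = LDV ligand with antibody and no compound and 100% = antibody without LDV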); conditions: HUTS-21 LIBS mAb binding, at 6.7 µM, stronger effect = higher value, binding induced by LDV ligand
# Chain of Integrin beta-1 (Homo sapiens) + Integrin alpha-4 (Homo sapiens) (P05556 whole entry, looked up): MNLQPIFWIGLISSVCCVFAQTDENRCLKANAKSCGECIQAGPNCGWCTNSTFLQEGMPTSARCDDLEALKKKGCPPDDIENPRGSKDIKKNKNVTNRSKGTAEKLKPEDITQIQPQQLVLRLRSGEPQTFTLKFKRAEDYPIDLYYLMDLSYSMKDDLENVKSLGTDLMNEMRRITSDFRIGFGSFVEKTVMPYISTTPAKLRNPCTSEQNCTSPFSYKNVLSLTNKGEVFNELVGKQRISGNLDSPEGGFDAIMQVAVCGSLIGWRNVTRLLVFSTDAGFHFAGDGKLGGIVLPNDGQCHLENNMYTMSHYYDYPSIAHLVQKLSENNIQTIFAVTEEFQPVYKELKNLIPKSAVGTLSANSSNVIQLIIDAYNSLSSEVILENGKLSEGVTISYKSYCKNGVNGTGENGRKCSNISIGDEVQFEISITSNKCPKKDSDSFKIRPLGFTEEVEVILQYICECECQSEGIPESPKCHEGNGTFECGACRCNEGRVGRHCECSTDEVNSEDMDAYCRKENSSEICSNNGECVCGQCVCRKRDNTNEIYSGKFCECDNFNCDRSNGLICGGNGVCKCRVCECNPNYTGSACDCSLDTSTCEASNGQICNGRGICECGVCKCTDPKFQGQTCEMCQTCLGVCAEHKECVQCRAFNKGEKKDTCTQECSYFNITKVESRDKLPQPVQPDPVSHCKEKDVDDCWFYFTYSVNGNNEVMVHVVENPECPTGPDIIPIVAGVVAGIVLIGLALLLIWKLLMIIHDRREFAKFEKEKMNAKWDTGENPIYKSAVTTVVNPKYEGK
# Chain of Integrin beta-1 (Homo sapiens) + Integrin alpha-4 (Homo sapiens) (P13612 whole entry, looked up): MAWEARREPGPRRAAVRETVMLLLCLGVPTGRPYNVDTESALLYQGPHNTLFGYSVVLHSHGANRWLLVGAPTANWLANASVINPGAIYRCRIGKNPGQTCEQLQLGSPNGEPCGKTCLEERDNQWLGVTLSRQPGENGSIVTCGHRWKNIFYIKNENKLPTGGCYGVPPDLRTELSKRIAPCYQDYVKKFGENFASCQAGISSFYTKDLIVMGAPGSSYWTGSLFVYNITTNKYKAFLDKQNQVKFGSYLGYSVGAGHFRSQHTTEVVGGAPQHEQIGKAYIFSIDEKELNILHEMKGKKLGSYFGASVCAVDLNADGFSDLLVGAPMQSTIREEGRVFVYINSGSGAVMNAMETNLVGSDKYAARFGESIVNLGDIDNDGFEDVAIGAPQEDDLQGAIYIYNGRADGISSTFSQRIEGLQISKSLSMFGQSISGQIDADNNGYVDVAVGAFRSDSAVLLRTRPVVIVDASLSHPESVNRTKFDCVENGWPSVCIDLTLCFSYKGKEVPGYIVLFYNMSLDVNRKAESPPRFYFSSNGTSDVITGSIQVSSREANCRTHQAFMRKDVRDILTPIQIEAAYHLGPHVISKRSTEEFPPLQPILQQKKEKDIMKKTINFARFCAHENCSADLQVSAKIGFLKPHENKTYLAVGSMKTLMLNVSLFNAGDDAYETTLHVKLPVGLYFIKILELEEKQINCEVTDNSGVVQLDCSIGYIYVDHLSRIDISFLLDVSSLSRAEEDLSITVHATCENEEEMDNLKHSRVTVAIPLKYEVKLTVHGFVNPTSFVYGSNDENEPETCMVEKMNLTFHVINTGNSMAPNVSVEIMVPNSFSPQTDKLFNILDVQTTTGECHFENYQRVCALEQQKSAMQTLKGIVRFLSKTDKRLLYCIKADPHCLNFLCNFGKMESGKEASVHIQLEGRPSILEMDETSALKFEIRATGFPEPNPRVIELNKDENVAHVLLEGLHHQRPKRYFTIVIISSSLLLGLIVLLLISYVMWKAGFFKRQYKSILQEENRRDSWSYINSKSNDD
# [3] = calorie-restriction mimetic ROS inhibitors, yeast – validation compound set, pilot screen (AID 2706;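 active = superoxide response below 65% of plate, a cut near 3 SD across the whole screen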;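 note: yeast exposed to compound for one week at 30 degrees C before staining; 100% = mean of all compound wells on the same plate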); conditions: S. cerevisiae aging, superoxide DHE fluorescence; at 10 µM, stronger effect = lower value
# [4] = target: Beta-adrenergic receptor kinase 1 (Homo sapiens) (UniProt P25098); test: GRK2 binders displacing RNA aptamer, biochemical, validation, human GRK2, bead flow cytometry (AID 488806;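 active = aptamer binding inhibition above 30%, about 3 SD of noise from non-fluorescent compounds; inactive = inhibition at or below 30%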); conditions: bead-bound GRK2, FAM-aptamer displacement, at 10 µM, stronger effect = higher value
# Chain of Beta-adrenergic receptor kinase 1 (Homo sapiens) (P25098 whole entry, looked up): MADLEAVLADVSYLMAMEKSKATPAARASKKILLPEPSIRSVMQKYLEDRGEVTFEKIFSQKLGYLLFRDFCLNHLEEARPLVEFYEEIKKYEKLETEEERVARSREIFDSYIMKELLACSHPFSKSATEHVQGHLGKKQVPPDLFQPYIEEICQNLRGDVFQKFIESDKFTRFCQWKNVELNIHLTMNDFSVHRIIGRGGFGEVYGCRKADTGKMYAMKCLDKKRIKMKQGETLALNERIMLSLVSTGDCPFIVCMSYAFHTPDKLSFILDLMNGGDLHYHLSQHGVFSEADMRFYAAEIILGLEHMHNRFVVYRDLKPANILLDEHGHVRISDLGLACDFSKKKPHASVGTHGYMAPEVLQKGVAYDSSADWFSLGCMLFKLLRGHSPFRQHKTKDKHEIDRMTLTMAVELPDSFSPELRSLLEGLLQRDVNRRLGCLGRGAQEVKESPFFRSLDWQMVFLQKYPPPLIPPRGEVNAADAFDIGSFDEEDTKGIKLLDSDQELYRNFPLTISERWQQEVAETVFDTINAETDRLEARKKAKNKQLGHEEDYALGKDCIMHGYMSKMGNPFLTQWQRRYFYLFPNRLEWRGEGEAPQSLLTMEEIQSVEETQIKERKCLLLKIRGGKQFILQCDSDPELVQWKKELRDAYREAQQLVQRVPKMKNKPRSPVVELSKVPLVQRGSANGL
# [5] = target: Beta-2 adrenergic receptor (Homo sapiens) (UniProt P07550); test: agonist-induced loss of surface beta2AR – cell-based, FAP fluorogen, flow cytometry, validation set, pilot screen (AID 504459;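 active = percent response above 42, roughly 3 SD of non-fluorescent test compounds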;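 note: agonist-driven loss of surface beta2AR via internalization measured by FAP dye flow cytometry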); conditions: Am2.2-beta2AR cells, at 10 µM, stronger effect = higher value
# Chain of Beta-2 adrenergic receptor (Homo sapiens) (P07550 whole entry, looked up): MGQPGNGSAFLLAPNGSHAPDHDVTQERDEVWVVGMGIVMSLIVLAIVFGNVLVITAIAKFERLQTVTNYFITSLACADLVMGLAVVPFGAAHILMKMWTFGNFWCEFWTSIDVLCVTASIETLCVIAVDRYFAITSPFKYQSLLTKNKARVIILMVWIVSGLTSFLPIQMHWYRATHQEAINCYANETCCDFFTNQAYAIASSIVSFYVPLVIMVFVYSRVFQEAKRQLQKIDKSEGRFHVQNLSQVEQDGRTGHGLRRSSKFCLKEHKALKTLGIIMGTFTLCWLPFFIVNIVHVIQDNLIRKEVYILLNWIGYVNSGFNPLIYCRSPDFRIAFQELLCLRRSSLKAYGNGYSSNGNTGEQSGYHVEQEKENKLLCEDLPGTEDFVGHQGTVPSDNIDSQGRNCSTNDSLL
# [6] = target: AP-2 complex subunit beta (Homo sapiens) (UniProt P63010); test: beta-arrestin/AP2 interaction blockers – biochemical, validation set, GST-AP2 beads, flow cytometry, pilot screen (AID 504541;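 active = inhibition above 54%, about 3 SD of non-fluorescent compounds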;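 note: AP2 carries R879A mutation and is captured from E. coli lysate; bead-bound FITC arrestin peptide fluorescence measuring arrestin peptide binding to AP2; 0% = DMSO wells and 100% = excess unlabeled arrestin peptide control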); conditions: FITC arrestin peptide, at 10 µM, stronger effect = higher value, AP2 beta2 appendage fragment, R879A mutant
# Chain of AP-2 complex subunit beta (Homo sapiens) (P63010 whole entry, looked up, the tested form may be a part, one chain of several): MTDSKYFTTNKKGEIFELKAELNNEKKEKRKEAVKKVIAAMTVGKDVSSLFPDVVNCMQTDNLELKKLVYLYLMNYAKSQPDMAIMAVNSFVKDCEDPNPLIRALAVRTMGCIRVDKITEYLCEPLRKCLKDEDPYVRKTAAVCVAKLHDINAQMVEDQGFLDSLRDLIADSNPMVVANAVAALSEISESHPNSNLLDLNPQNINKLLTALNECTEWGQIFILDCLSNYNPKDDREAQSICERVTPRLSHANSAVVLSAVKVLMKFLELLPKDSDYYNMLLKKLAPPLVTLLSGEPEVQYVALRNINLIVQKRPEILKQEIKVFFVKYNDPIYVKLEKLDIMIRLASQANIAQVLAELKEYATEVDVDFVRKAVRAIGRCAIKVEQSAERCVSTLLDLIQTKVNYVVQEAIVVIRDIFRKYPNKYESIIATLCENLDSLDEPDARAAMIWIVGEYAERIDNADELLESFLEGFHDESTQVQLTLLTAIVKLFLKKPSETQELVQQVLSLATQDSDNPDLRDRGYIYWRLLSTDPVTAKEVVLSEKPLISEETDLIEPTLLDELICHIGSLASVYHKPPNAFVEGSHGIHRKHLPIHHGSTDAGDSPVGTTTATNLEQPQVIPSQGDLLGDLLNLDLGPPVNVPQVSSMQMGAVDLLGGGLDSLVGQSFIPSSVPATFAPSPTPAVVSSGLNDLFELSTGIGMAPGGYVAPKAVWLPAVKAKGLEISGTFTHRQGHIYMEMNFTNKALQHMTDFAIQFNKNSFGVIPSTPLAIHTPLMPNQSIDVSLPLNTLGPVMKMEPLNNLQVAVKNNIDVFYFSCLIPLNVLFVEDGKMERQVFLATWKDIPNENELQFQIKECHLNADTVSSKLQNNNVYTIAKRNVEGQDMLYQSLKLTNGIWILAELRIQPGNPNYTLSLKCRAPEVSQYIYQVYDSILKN
# [7] = cytosolic pH regulators acting via V-ATPase – S. cerevisiae, pHLuorin, HTS validation (AID 504600; in the data active = response above about 15%;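 note: plate controls were DMSO for no effect and reference compound for full effect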); conditions: V-ATPase proton transport, at 10 µM, stronger effect = higher value
# [8] = test system: anti-desmoglein-3 scFv antibody binding to human DSG3; test: blockers of pathogenic pemphigus antibody–desmoglein-3 binding – biochemical, validation compound set, bead-based, flow cytometry, pilot screen (AID 588368;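 active = binding below the plate cutoff, the plate median minus 3 SD, with a reading above zero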;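 note: signal is the median channel fluorescence of bead-bound GFP antibody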); conditions: Protein G beads, DSG3-Fc, scFv-GFP binding, at 10 µM, stronger effect = lower value
# [9] = Nile Red efflux blockade in pump-expressing yeast – validation compound set, multiplex, phenotypic, pilot screen (AID 588506;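 active = efflux inhibition above 0.42, the validation set average plus 4 SD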;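 note: Nile Red retained in cells so higher fluorescence means more efflux inhibition; 0 = negative control wells and 1 = enniatin B 25 µM full block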); conditions: S. cerevisiae pump-expressing triplex, Nile Red efflux flow cytometry; at 10 µM; stronger effect = higher value; the pumps come from Candida albicans
# [10] = target: ATP-binding cassette sub-family B member 6 (Homo sapiens) (UniProt Q9NP58); test: blockers of ABCB6-driven porphyrin uptake – K562-ABCB6 cells, flow cytometry, validation set, pilot screen (AID 588550;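 active = inhibition above the screen-wide mean plus 3 SD, about 51%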;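 note: 0% = DMSO wells and 100% = benzethonium chloride 70 µM positive control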); conditions: K562-ABCB6 porphyrin accumulation, 1 h, at 10 µM, stronger effect = higher value
# Chain of ATP-binding cassette sub-family B member 6 (Homo sapiens) (Q9NP58 whole entry, looked up): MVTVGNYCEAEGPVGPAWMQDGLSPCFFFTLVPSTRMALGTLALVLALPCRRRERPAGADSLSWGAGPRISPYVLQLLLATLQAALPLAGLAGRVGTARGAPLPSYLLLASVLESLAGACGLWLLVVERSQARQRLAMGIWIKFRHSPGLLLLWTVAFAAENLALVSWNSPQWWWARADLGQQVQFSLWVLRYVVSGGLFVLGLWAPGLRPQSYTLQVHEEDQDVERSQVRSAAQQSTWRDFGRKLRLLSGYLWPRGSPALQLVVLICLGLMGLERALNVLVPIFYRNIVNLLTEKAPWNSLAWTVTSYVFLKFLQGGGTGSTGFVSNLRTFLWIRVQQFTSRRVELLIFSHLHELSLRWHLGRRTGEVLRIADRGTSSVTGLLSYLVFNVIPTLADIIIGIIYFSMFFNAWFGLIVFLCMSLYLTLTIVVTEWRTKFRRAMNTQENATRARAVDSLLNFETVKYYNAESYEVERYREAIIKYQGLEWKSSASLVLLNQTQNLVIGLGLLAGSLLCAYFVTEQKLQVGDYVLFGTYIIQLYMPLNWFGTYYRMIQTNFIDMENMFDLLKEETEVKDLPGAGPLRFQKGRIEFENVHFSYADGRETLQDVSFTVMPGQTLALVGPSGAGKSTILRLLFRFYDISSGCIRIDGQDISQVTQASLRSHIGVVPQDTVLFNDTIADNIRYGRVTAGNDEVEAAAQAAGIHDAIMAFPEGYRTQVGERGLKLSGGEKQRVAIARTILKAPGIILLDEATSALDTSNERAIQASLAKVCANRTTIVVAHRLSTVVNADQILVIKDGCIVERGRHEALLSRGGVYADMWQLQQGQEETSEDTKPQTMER
# [11] = AML differentiation inducers, ER-HoxA9 marrow cells – cell-based, GFP/MAC1 double positive, flow cytometry, validation set, primary screen (AID 588685;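 active = differentiation response of at least 50%, scaled between solvent and reference control, from cells with both markers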;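 note: compound exposure lasts four days before antibody staining and flow analysis; 0% = DMSO wells and 100% = 5 µM fulvestrant positive control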); conditions: stronger effect = higher value, normalized: vehicle 0, fulvestrant 100
SMILES,double positive events [1],vesicle binding response [1],inhibition [2],superoxide response (% of plate) [3],aptamer binding inhibition [4],response [5],inhibition [6],response [7],binding (% of control) [8],efflux inhibition (fraction of control) [9],inhibition [10],differentiation response [11]
CN(C)c1cc(NC(=O)CN2CCOCC2)c2ccccc2n1,64.4%,183% (inactive),-9.06% (inactive),96.2% (inactive),-2% (inactive),2.53% (inactive),-0.56% (inactive),-1.23% (inactive),109% (inactive),-0.17 (inactive),15% (inactive),-3.28% (inactive)
CCc1cccc(OC2OC(CO)C(O)C(O)C2NC(C)=O)c1 (configuration not stated),69.6%,308% (inactive),-5.38% (inactive),98.7% (inactive),1% (inactive),-16.8% (inactive),-1.83% (inactive),4.31% (inactive),103% (inactive),-0.13 (inactive),7% (inactive),0.92% (inactive)
O=C(c1ccc([N+](=O)[O-])cc1)N1CCSC1c1ccccc1Cl (configuration not stated),77.4%,441% (inactive),-9.98% (inactive),91% (inactive),4% (inactive),-12.5% (inactive),-8.18% (inactive),-2.22% (inactive),101% (inactive),-0.1 (inactive),5% (inactive),0.8% (inactive)
CCN1C(=O)C(CC(=O)Nc2ccc(F)cc2)N(Cc2ccc3c(c2)OCO3)C1=S (configuration not stated),56.3%,124% (inactive),7.76% (inactive),101% (inactive),0% (inactive),22.9% (inactive),-7.91% (inactive),0.48% (inactive),107% (inactive),0.44 (active),4% (inactive),58.4% (active)
COc1ccc(C)cc1S(=O)(=O)Nc1ccc(F)cc1,64.5%,172% (inactive),5.61% (inactive),98.8% (inactive),1% (inactive),0.44% (inactive),2.42% (inactive),-2.48% (inactive),102% (inactive),0.06 (inactive),17% (inactive),-3.11% (inactive)
COc1ccc(C(=O)C2CCCCC2=O)cc1 (configuration not stated),67.8%,193% (inactive),9.1% (inactive),100% (inactive),0% (inactive),15.9% (inactive),2.47% (inactive),-6% (inactive),101% (inactive),0.04 (inactive),16% (inactive),-7.94% (inactive)
CCc1cc(=O)oc2cc(OCC=C(C)C)ccc12,66.7%,297% (inactive),26.9% (inactive),89.5% (inactive),6% (inactive),1.45% (inactive),-1.05% (inactive),-0.58% (inactive),103% (inactive),-0.03 (inactive),3% (inactive),-18.4% (inactive)
O[C@@H](CNC[C@H](O)c1ccccc1)c1ccccc1,62.7%,156% (inactive),-27.7% (inactive),99.8% (inactive),-3% (inactive),43.5% (active),9.85% (inactive),0.68% (inactive),102% (inactive),0.01 (inactive),1% (inactive),21.6% (inactive)
CCc1cc2c3c(c(=O)oc2cc1O)CCCC3,67.8%,257% (inactive),-18.2% (inactive),93.2% (inactive),1% (inactive),1.88% (inactive),-7.42% (inactive),2.52% (inactive),99.5% (inactive),-0.21 (inactive),11% (inactive),4% (inactive)
C=C(C)c1nc2cc(OC)c(OC)cc2c(=O)o1,66.2%,181% (inactive),-9.06% (inactive),96.8% (inactive),0% (inactive),-1.85% (inactive),0.91% (inactive),2.81% (inactive),105% (inactive),-0.46 (inactive),11% (inactive),9.01% (inactive)
CCOC(=O)COc1ccc2c(=O)c(-c3ccccc3)coc2c1,61.7%,236% (inactive),21% (inactive),92.8% (inactive),0% (inactive),-10.5% (inactive),1.34% (inactive),0.65% (inactive),100% (inactive),-0.09 (inactive),-4% (inactive),-7.94% (inactive)
Cc1csc(-c2coc3cc(O)cc(C)c3c2=O)n1,63.8%,138% (inactive),2.3% (inactive),119% (inactive),2% (inactive),0.13% (inactive),13.4% (inactive),-4.09% (inactive),97.4% (inactive),-0.03 (inactive),17% (inactive),2.4% (inactive)
CN(C)CCCNc1ncnc2c1cnn2-c1ccccc1,70.3%,336% (inactive),16% (inactive),94.4% (inactive),-2% (inactive),8.67% (inactive),-0.95% (inactive),1.69% (inactive),97% (inactive),0.12 (inactive),12% (inactive),23.2% (inactive)
C=CCn1c(SCC(=O)NC2CCCCC2)nc2ccccc2c1=O,57.6%,172% (inactive),4.27% (inactive),114% (inactive),3% (inactive),-5.54% (inactive),1.93% (inactive),11.4% (inactive),99.2% (inactive),0 (inactive),-4% (inactive),-17.7% (inactive)
O=C(Nc1cccc(-c2nc3ncccc3o2)c1)c1ccccc1,56.1%,159% (inactive),2.3% (inactive),106% (inactive),1% (inactive),17.2% (inactive),-1.86% (inactive),7.44% (inactive),102% (inactive),-0.06 (inactive),0% (inactive),-16.8% (inactive)
COc1ccc(N2C(=O)[C@@H]3Cc4ccccc4CN3C2=O)cc1,63.2%,211% (inactive),14.6% (inactive),89.7% (inactive),5% (inactive),12.1% (inactive),-2.78% (inactive),-2.4% (inactive),107% (inactive),0.01 (inactive),7% (inactive),18.4% (inactive)
O=P(c1ccccc1)(c1ccccc1)c1nc(-c2ccc(Cl)cc2)oc1N1CCOCC1,57.7%,148% (inactive),4.27% (inactive),135% (inactive),2% (inactive),-13.6% (inactive),7.65% (inactive),3.02% (inactive),105% (inactive),0.435 (active),-3% (inactive),-3.11% (inactive)
O=C(NCCc1cccc(F)c1)[C@@H]1CSC2c3ccccc3C(=O)N21 (some centres not stated),63.2%,251% (inactive),5.03% (inactive),97.1% (inactive),5% (inactive),1.99% (inactive),-1.7% (inactive),0.26% (inactive),101% (inactive),0.12 (inactive),7% (inactive),2.4% (inactive)
O=C1CCCCCN1Cc1ccccc1,62.4%,208% (inactive),3.67% (inactive),97.2% (inactive),7% (inactive),-1.56% (inactive),-4.78% (inactive),5.84% (inactive),101% (inactive),-0.24 (inactive),5% (inactive),8.8% (inactive)
C=C(CC)C(=O)c1ccc(OCC(=O)O)c(Cl)c1Cl,52.1%,105% (inactive),-4.21% (inactive),98.5% (inactive),2% (inactive),14.6% (inactive),-9.01% (inactive),1.56% (inactive),108% (inactive),-0.38 (inactive),-92% (inactive),1.64% (inactive)
O=C(Cc1ccc(Br)cc1)c1ccc(O)cc1O,58.3%,228% (inactive),-23.6% (inactive),97.7% (inactive),-1% (inactive),-3.21% (inactive),-2.59% (inactive),1.13% (inactive),105% (inactive),0.09 (inactive),2% (inactive),12.3% (inactive)
Cc1oc2c(CN3CCCC3)c(O)ccc2c(=O)c1-c1ccc(Cl)cc1,75.9%,328% (inactive),3.14% (inactive),81.5% (inactive),1% (inactive),-23.2% (inactive),6.26% (inactive),-0.55% (inactive),96.9% (inactive),0 (inactive),10% (inactive),-1.05% (inactive)
CC(=O)N1CC2(C)CN(C(C)=O)CC(C)(C1)C2,60.3%,169% (inactive),8.25% (inactive),91.7% (inactive),-2% (inactive),-23.9% (inactive),-12.9% (inactive),1.35% (inactive),100% (inactive),0 (inactive),-1% (inactive),-4.99% (inactive)
O=C(CCCC(=O)OCC1CCCO1)OCC1CCCO1 (configuration not stated),65.5%,131% (inactive),4.52% (inactive),93.2% (inactive),-3% (inactive),2.91% (inactive),-6.03% (inactive),2.81% (inactive),99.4% (inactive),-0.02 (inactive),15% (inactive),2.46% (inactive)
Cc1ccc(C(=O)N2CC3(C(C)C)CN(C(=O)c4ccc(C)cc4)CC(C(C)C)(C2)C3=O)cc1,59.7%,224% (inactive),-30.5% (inactive),97.1% (inactive),3% (inactive),24.4% (inactive),14.1% (inactive),-0.93% (inactive),99.1% (inactive),0.76 (active),5% (inactive),7.2% (inactive)
C#CCN(C)Cc1ccccc1,66.2%,248% (inactive),-2.82% (inactive),102% (inactive),2% (inactive),-26.9% (inactive),-10.1% (inactive),-1.24% (inactive),99.9% (inactive),-0.04 (inactive),2% (inactive),-8.93% (inactive)
